The target in experiment [1] is Insulin receptor (Homo sapiens) (UniProt P06213). The note with it: at 10 µM.
Experiment [2] shares this target. The note with it: at 1 µM.
For experiment [3] the target is unchanged. The note with it: at 10 µM. This is another data set of the same source.
Experiment [4] deals with Interleukin-1 receptor-associated kinase 1 (Homo sapiens) (UniProt P51617). The note with it: at 1 µM.
The target is the same in experiment [5]. Particulars: at 10 µM.
Experiment [6] concerns the target T1, Interleukin-1 receptor-associated kinase 4 (Homo sapiens) (UniProt Q9NWZ3).
T1 sequence (whole entry): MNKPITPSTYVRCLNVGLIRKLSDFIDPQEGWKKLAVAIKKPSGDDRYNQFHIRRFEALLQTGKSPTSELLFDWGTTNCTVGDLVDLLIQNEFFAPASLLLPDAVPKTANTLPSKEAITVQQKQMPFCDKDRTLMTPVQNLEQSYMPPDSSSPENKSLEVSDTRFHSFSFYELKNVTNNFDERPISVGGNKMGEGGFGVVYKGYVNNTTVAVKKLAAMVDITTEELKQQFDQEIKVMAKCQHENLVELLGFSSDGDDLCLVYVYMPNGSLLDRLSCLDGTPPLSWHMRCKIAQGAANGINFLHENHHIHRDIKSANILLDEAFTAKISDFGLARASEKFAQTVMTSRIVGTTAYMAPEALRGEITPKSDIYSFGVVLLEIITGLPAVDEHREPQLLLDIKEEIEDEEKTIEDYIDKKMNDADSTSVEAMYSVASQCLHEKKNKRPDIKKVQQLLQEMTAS
The note with it: at 1 µM.

Experiment [7] addresses T1, Interleukin-1 receptor-associated kinase 4 (Homo sapiens). Particulars: at 10 µM.
Experiment [8] has as its target Insulin receptor-related protein (Homo sapiens) (UniProt P14616). Particulars: at 1 µM.
For experiment [9] the target is unchanged. Particulars: at 10 µM.
Experiment [10] concerns the target T2, Tyrosine-protein kinase ITK/TSK (Homo sapiens) (UniProt Q08881).
T2 sequence (whole entry): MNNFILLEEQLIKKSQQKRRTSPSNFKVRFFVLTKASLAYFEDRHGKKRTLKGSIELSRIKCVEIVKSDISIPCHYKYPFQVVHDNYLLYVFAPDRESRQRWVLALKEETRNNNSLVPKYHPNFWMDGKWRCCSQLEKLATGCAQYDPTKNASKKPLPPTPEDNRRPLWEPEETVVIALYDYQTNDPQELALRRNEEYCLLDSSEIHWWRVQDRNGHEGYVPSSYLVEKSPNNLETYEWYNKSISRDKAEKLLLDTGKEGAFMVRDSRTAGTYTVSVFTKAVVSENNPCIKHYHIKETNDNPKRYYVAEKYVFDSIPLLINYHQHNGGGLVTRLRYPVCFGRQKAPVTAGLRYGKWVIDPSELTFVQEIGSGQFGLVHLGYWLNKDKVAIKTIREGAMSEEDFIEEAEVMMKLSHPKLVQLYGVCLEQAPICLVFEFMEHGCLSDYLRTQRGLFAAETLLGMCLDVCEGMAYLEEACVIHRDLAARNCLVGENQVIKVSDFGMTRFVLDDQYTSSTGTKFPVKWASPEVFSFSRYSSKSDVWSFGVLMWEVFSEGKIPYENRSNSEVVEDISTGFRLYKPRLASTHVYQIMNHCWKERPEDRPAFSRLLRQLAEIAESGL
Particulars: at 1 µM.

Experiment [11] concerns the target T2, Tyrosine-protein kinase ITK/TSK (Homo sapiens). The note with it: at 10 µM.
Experiment [12] has as its target Tyrosine-protein kinase JAK2 (Homo sapiens) (UniProt O60674). Particulars: at 1 µM.
Experiment [13] shares this target. The note with it: at 10 µM.
The target of experiment [14] is T3, Tyrosine-protein kinase JAK3 (Homo sapiens) (UniProt P52333).
T3 sequence (whole entry): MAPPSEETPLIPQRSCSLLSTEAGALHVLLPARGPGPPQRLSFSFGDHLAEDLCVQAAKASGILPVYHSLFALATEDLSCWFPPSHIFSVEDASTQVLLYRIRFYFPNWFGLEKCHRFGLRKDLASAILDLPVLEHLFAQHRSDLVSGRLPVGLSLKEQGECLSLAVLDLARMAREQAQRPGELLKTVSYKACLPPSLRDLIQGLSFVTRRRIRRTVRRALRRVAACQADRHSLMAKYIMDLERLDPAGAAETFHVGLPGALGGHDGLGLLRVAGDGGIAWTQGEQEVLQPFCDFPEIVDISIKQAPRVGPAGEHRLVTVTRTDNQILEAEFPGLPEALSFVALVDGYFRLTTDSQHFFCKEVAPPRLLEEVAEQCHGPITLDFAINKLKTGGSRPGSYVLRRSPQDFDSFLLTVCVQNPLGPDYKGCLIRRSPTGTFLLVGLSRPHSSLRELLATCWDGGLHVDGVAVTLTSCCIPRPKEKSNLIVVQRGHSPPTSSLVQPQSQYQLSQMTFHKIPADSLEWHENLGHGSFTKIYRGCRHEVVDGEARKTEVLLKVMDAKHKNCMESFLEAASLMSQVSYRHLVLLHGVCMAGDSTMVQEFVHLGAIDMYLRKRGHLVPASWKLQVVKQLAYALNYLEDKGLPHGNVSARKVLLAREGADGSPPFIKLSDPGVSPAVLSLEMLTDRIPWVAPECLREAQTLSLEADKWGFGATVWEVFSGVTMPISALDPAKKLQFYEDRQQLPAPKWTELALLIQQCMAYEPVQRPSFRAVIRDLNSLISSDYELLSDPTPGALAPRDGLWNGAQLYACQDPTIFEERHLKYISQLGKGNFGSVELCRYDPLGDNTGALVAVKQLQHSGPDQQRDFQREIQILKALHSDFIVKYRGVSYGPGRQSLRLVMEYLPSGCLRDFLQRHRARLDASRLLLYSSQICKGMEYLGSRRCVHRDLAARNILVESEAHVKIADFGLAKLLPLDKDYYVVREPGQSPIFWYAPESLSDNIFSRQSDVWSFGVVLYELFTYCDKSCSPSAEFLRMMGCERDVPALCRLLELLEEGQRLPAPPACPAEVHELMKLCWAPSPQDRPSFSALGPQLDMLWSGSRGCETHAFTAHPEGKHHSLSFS
The note with it: at 1 µM.

Experiment [15] addresses T3, Tyrosine-protein kinase JAK3 (Homo sapiens). The note with it: at 10 µM.
The target of experiment [16] is Mitogen-activated protein kinase 8 (Homo sapiens) (UniProt P45983). The note with it: at 1 µM.
Chain of Mitogen-activated protein kinase 8 (Homo sapiens) (P45983 whole entry): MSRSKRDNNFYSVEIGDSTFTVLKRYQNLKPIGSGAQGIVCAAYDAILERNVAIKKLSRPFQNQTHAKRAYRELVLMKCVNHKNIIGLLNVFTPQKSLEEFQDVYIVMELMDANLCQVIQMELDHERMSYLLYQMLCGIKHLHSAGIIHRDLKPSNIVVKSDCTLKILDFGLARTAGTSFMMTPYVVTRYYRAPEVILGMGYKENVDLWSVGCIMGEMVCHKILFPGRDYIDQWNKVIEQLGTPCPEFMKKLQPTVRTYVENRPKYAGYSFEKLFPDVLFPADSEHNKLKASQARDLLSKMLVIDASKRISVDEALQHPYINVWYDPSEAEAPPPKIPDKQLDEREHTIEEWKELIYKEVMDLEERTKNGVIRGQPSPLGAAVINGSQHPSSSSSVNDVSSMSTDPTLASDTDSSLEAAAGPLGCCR
Experiment [17] shares this target. The note with it: at 10 µM.
Experiment [18] has as its target Mitogen-activated protein kinase 9 (Homo sapiens) (UniProt P45984). The note with it: at 10 µM.
Experiment [19] addresses Mitogen-activated protein kinase 10 (Homo sapiens) (UniProt P53779). The note with it: at 1 µM.
Experiment [20] deals with Mitogen-activated protein kinase 9 (Homo sapiens) (UniProt P45984). Particulars: at 1 µM.

Chain of Tyrosine-protein kinase JAK2 (Homo sapiens) (O60674 whole entry): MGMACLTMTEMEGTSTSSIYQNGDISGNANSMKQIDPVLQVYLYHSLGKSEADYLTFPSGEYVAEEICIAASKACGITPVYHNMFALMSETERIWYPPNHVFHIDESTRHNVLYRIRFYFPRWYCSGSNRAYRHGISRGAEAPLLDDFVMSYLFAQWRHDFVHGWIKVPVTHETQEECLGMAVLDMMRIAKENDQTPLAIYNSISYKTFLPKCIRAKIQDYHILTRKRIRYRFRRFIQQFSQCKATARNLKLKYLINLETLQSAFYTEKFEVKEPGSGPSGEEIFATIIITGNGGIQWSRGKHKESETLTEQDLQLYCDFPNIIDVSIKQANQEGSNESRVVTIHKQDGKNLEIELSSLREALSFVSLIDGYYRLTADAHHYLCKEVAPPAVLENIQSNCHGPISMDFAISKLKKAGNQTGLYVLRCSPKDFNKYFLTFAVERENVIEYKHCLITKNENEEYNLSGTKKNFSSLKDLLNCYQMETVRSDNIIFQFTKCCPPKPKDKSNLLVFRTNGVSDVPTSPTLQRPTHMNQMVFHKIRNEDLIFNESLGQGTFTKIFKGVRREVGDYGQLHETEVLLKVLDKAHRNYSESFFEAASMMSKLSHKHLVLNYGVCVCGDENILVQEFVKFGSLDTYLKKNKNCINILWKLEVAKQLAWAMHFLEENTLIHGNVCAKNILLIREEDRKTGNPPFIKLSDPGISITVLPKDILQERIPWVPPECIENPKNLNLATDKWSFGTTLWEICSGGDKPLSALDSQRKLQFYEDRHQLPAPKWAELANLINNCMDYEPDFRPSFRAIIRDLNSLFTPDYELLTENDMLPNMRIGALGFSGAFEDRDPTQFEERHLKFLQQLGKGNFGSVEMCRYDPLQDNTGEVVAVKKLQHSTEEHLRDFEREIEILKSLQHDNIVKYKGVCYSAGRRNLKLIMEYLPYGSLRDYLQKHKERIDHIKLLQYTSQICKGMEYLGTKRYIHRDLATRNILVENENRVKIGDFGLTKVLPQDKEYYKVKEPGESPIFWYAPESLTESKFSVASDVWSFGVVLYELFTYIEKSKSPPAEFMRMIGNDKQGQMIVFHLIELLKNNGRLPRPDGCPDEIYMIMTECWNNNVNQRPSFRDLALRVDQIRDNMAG
Chain of Insulin receptor (Homo sapiens) (P06213 28-758 limits assumed): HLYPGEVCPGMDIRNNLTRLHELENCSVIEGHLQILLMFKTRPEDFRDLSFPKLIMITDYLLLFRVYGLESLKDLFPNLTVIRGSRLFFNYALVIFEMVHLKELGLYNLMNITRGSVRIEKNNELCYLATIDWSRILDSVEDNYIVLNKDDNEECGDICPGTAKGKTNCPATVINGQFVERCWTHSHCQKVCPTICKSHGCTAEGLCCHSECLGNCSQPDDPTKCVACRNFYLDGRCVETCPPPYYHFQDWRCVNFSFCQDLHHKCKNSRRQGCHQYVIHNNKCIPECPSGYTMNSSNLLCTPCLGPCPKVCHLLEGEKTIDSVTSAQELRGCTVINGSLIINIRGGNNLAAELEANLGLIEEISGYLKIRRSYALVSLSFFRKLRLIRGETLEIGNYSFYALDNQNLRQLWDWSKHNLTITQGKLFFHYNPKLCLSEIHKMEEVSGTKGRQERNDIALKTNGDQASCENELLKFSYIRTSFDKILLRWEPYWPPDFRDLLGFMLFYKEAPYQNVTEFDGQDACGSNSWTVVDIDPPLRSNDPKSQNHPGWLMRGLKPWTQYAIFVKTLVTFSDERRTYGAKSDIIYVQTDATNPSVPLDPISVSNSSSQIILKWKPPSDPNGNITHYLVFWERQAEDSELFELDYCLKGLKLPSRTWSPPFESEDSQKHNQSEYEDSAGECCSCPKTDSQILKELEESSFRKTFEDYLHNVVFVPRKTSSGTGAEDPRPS
Chain of Insulin receptor (Homo sapiens) (P06213 763-1382 limits assumed): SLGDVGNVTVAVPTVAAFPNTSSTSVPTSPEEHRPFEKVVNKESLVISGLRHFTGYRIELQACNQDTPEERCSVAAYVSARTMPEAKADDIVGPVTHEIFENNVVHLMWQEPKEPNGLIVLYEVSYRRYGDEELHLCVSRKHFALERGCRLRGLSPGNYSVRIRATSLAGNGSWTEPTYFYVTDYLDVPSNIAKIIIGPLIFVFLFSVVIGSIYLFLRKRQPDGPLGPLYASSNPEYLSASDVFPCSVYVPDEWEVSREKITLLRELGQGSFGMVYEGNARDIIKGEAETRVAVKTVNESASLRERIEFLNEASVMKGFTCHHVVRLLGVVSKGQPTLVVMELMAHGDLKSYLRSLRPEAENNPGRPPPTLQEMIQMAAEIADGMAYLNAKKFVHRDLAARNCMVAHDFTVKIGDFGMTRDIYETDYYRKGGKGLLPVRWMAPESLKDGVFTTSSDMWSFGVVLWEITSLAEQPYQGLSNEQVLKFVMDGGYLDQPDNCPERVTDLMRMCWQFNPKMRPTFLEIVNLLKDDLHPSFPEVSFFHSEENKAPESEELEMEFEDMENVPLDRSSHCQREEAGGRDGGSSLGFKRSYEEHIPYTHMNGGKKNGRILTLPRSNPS
Chain of Interleukin-1 receptor-associated kinase 1 (Homo sapiens) (P51617 whole entry, looked up): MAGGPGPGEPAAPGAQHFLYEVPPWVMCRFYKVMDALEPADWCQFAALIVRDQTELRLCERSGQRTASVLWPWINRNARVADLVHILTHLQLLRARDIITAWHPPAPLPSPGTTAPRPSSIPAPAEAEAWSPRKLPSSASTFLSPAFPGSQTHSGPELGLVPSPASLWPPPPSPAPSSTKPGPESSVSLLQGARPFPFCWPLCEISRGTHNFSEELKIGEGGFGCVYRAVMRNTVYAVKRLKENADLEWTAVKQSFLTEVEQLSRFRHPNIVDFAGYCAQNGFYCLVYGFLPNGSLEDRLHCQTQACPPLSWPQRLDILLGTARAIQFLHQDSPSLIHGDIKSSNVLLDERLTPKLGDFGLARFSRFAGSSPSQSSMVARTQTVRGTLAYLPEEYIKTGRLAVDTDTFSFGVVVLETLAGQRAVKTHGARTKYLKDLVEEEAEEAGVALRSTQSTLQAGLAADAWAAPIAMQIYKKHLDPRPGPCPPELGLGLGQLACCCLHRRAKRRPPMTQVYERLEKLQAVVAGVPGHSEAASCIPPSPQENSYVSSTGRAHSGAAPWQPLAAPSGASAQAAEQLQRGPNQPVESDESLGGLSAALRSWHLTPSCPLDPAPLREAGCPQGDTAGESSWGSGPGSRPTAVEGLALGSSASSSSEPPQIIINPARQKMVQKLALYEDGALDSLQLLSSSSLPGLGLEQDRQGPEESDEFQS
Chain of Insulin receptor-related protein (Homo sapiens) (P14616 27-742 limits assumed): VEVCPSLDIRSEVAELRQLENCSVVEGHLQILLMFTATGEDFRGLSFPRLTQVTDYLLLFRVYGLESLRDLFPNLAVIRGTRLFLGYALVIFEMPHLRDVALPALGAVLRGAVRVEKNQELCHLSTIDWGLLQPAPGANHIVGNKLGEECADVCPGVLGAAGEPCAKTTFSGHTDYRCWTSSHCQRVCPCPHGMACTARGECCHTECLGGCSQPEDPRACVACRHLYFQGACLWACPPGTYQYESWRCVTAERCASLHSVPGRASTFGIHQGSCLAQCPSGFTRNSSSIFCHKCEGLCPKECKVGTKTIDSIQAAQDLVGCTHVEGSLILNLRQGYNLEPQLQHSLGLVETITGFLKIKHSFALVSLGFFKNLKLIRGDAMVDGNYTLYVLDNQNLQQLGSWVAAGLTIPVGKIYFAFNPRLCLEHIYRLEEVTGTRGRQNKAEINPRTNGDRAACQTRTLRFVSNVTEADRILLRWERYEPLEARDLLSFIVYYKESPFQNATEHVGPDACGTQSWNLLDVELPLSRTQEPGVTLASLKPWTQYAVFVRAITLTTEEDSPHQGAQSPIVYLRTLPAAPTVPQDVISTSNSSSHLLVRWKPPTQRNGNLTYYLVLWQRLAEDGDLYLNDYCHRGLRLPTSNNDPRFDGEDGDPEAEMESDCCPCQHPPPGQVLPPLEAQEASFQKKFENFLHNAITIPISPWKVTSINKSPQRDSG
Chain of Insulin receptor-related protein (Homo sapiens) (P14616 747-1297 limits assumed): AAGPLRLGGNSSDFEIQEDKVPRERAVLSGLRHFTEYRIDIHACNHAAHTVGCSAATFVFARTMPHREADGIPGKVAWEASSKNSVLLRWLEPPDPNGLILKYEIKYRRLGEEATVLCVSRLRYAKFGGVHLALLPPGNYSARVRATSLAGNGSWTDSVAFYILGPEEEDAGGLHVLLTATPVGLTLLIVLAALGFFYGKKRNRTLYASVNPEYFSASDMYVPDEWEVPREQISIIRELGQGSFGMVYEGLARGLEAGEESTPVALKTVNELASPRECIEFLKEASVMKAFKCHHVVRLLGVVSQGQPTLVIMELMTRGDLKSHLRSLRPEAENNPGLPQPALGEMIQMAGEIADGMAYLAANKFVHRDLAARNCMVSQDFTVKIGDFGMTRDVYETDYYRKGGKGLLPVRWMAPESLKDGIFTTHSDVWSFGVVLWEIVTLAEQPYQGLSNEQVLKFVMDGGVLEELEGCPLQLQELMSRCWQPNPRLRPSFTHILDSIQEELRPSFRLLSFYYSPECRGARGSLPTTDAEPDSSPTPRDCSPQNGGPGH

Take `Cc1cc(Nc2nc(-c3ccccc3)nc3ccccc23)n[nH]1`: the residual activity in [1] came out at 5%; in experiment [2], 36%; in [3], 7%; in experiment [4], 69%; in experiment [5], 23%; in [6], 45%. The residual activity in experiment [7] is 12%; in [8], 8%; in experiment [9], 1%; in [10], 5%; in [11] it was 0%; in [12] it was 14%. The residual activity stood at 1% in [13]; 41% in experiment [14]; 5% in [15]; 94% in experiment [16]; 71% in experiment [17]; 66% in experiment [18]. Also, the residual activity in experiment [19] turned out to be 51%.

Turning to `O=C(Nc1cccc(Nc2cc(Nc3cccc(C(F)(F)F)c3)ncn2)c1)C1CC1`, the residual activity stood at 94% in experiment [1]; 97% in [2]; 106% in experiment [3]; 95% in [4]; 96% in experiment [5]; 97% in experiment [6]. For the same compound, the residual activity in experiment [7] worked out at 80%; in experiment [8], 117%; in experiment [9], 63%; in experiment [10] it was 105%; in experiment [11], 95%; in [12], 116%. Besides, the residual activity in experiment [13] came to 138%; in [14], 106%; in experiment [15] it was 115%; in [16] it was 107%; in experiment [17], 83%; in experiment [20] it was 104%. For the same compound, the residual activity in [18] is 103%; in experiment [19], 82%.

With `N#CC(C#N)=C(N)/C(C#N)=C/c1ccc(O)cc1`, the residual activity turned out to be 83% in experiment [1]; 98% in experiment [2]; 93% in experiment [3]; 84% in experiment [5]; 142% in experiment [8]; 76% in [9]. The results for the residual activity in experiment [17] and in experiment [19] were 83% and 96%, respectively.

For `N#C/C(=C(\N)Sc1ccc(N)cc1)c1ccccc1C(F)(F)F`, the residual activity in experiment [1] was 102%; in experiment [2] it was 102%; in experiment [3], 92%; in experiment [4] it was 91%; in experiment [5] it was 112%; in [6], 83%. For the same compound, the residual activity in experiment [7] came out at 81%; in [8] it was 105%; in experiment [9] it was 101%; in experiment [10] it was 100%; in experiment [11], 96%; in [12], 99%. For the same compound, the residual activity in experiment [13] was 98%; in [14], 101%; in experiment [15] it was 101%; in [16] it was 95%; in experiment [17], 100%; in experiment [20], 93%. Besides, the residual activity in [18] was determined as 103%; in experiment [19] it was 114%.

With `COc1cc2ncnc(N3CCN(C(=O)Nc4ccc(Oc5ccccc5)cc4)CC3)c2cc1OC`, the residual activity came to 113% in experiment [1]; 98% in experiment [2]; 97% in [3]; 76% in experiment [4]; 57% in experiment [5]; 87% in experiment [6]. Moreover, the residual activity was 98% in [7]; 117% in experiment [8]; 80% in experiment [9]; 88% in [10]; 73% in experiment [11]; 101% in experiment [12]. In addition, the residual activity turned out to be 118% in [13]; 97% in experiment [14]; 124% in experiment [15]; 93% in experiment [16]; 75% in [17]; 108% in experiment [20]. The residual activity in [18] came out at 97%; in [19] it was 85%.

For `O=C1Nc2ccc(Br)cc2/C1=C\c1cc2c([nH]1)CCCC2`, the residual activity was found to be 79% in experiment [1]; 82% in experiment [6]; 77% in experiment [7]; 114% in experiment [8]; 63% in [9]; 105% in experiment [12]. Also, the residual activity in [13] stood at 99%; in experiment [14], 108%; in experiment [15], 101%; in [16] it was 114%; in [17], 114%; in [20], 101%.

Source of the values: ChEMBL document CHEMBL2218924, “A broad activity screen in support of a chemogenomic map for kinase signalling research and drug discovery” (Biochem J, 2013).
